This is part of a sample that, as a whole, favours compounds with a hit. Of some 83,000 tested, about 20% had one in any assay.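 Results are percent growth after 48 hours of single-concentration exposure. 100 means growth as in untreated cells, lower positive values show inhibition; negative values down to -100 show cell death.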 The source made the active and inactive calls. Rule for the calls: active = growth percent below 10; inactive = the rest.

For this assay, the system named is MDA-MB-468 breast. In words: NCI-60 one-dose screen, 48 h (100 = growth as untreated, 0 = no growth, -100 = all killed). To be noted: 10 µM unless noted.
Turning to `Cn1c(SCC(=O)c2cccs2)nc2ccccc2c1=O`, the growth is 68.7% (inactive).
Turning to `Cn1ccc(Nc2nccc(Oc3ccc(C(=O)Nc4cccc(F)c4)c(Cl)c3)n2)c1`, the growth was -12.3% (active).
In the case of `Cc1ccc(-c2nc(C(Cl)Cl)nc3cc(C)nn23)cc1` it was -37.7% (active); in that of `N#C/C(=C\c1ccccc1Cl)c1cc2ccccc2[nH]1`, 58.1% (inactive).
For `CCCCCCCCCCCCCC(=S)NCCCC[C@H](NC(=O)OCc1ccccc1)C(=O)Nc1ccccc1`, the growth was 27.1% (inactive).
`Cc1cc(-c2ccc(Cl)cc2)n(Cc2nnc(SCC(=O)Nc3ccc(S(N)(=O)=O)cc3)n2C2CCCCC2)n1`: the growth is 117% (inactive).
Turning to `FC(F)(F)c1cccc(-n2nnc3cnc(Nc4ccc(N5CCCCC5)cc4)nc32)c1`, the growth is 68.7% (inactive).
With `CCOC(=O)c1cc2c(n1C)-c1nc(NC(C)=O)sc1CCC2`, the growth was 79.8% (inactive).
For the compound `Cc1ccc(C(=O)Nc2cccc(C#Cc3cccc4[nH]nc(N)c34)c2)cc1C(F)(F)F`, the growth is 95.6% (inactive).
`Cc1nc2sc(C(=O)Nc3ccccn3)c(N)c2cc1C(C)O` (stereo not drawn): the growth is 38.4% (inactive).
Turning to `COc1cc(NS(C)(=O)=O)ccc1Cc1c2ccccc2nc2ccccc12`, the growth is -14.1% (active).
`CCOC(=O)c1c(Nc2ccccc2)nn2c(-c3ccco3)c(C#N)cnc12`: the growth is 89.4% (inactive).
For the compound `CN(C)CCN=c1nc2c(c(N)n1-c1ccccc1)c(=S)n(-c1ccccc1)c(=S)n2-c1ccccc1`, the growth is -34.6% (active).
For `C1CCC(N2CN3c4nonc4N4CN(C5CCCCC5)CN5c6nonc6N(C2)C3C45)CC1` (stereo not drawn), the growth was 99.5% (inactive).
In the case of `CC(=O)N1N=C(c2ccc(Cl)cc2)CC1c1c(C)nn(-c2ccccc2)c1N(C)Cc1ccccc1` (stereo not drawn), the growth was 58.9% (inactive).
With `Cc1ccc(C2CC(c3cccc(Nc4ccncc4)c3)=NN2c2ccccc2)cc1` (stereo not drawn), the growth was -78.5% (active).
In the case of `O=S=Nc1ccc([N+](=O)[O-])cc1` it was 103% (inactive); in that of `Cc1ccc(/C=C/c2nn3c(-c4ccco4)nnc3s2)cc1C`, 107% (inactive); in that of `C=CCn1c(C)nc2ccc(Nc3nc(Nc4ccc5nc(C)n(CC=C)c5c4)c4ccccc4n3)cc21`, -92.8% (active).
On to `C#CC#CC#CC#CC#CC#CC#CC#CC[C@@H]1OC[C@@H](COC(=O)O[C@@H](C(=O)O[C@H]2C[C@@]3(O)[C@@H](OC(=O)c4ccccc4)[C@@H]4[C@]5(OC(C)=O)CO[C@@H]5C[C@H](O)[C@@]4(C)C(=O)[C@H](OC(C)=O)C(=C2C)C3(C)C)[C@@H](NC(=O)c2ccccc2)c2ccccc2)O1`, for which the growth is -4.7% (active).
Turning to `N#Cc1c(-c2ccc(Cl)cc2)nc(SCC(=O)NC2=NN=C(c3ccccc3)CS2)[nH]c1=O`, the growth was 47.7% (inactive).
Regarding `C#CCSc1nnnn1-c1ccc(Br)c(C)c1`, the growth was 67.2% (inactive).
In the case of `CC(=O)Nc1ccc(S(=O)(=O)NC(CCC(=O)Nc2ccc(Cl)cc2)C(=O)O)cc1` (stereo not drawn) it was 98.8% (inactive); in that of `COc1cccc(C2C(C#N)=C(N)Oc3cc(OCCCCCC[P+](c4ccccc4)(c4ccccc4)c4ccccc4)ccc32)c1` (stereo not drawn), -64.3% (active); in that of `COc1cc(/C=C/C(=O)N2CCC=CC2=O)cc(OC)c1OC`, 22.7% (inactive).
With `O=C1c2ccccc2CCC1(Br)Br`, the growth is -42.2% (active).
On to `COc1cc(C2CC(c3ccc(Nc4ccnc5cc(Cl)ccc45)cc3)=NN2c2ccc(Cl)cc2)cc(OC)c1OC` (stereo not drawn), for which the growth is 41.9% (inactive).
For `CN(C)c1ccc(/C=C/c2ccnc3ccccc23)cc1`, the growth is -9.88% (active).

Source of the values: PubChem BioAssay (NCI).
